Values joined by “and” are separate entries in the source; they are usually repeats but may differ in a detail not shown here. Identical values can stand only once. Among all 16,000 compounds or so, about 4,000 (25%) were called active. Another 26% or so got no clear call; they are omitted. These entries were drawn from the full list. Unmarked numbers belong to inactive results. The call rests on the fitted dose curve; in most records, active means well fitted curve in the direction sought with a large enough effect; inconclusive means small, poorly fitted or top-dose-only effect, or effect the other way; inactive means no such curve, though single readings can be large or run the other way.
On the % scale 0 is the no-effect control and ±100 the full control effect.

The target in the assay is Cytochrome P450 2C9 (Homo sapiens) (UniProt P11712). The experiment in a line: Cytochrome panel assay with activity outcomes. To be noted: recombinant CYP, pro-luciferin dealkylation, luminescence, p450-cyp2c9; series mostly up to 57.1 µM; activity, negative = inhibition: at the top concentration.
Cytochrome P450 2C9 (Homo sapiens), sequence (P11712 whole entry, looked up): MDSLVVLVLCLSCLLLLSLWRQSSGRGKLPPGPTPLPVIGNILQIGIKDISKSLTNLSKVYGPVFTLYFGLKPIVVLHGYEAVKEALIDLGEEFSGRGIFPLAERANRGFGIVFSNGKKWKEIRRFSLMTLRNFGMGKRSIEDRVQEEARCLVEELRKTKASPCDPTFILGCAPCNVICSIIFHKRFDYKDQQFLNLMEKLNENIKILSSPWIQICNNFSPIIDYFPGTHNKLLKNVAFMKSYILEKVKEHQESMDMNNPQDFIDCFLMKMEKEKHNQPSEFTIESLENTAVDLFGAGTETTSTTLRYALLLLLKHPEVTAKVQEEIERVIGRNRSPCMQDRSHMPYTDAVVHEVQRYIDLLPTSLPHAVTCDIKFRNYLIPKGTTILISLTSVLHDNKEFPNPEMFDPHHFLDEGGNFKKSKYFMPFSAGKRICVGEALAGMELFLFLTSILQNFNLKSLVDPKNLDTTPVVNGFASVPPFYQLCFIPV
For `N=c1ccn2c(n1)O[C@H]1[C@@H](OP(=O)(O)O)[C@H](CO)O[C@H]12`, the “activity, negative = inhibition” value is 5.28% [at 11.4 µM].

For `NC(=O)Nc1n[nH]c(-c2ccccc2)n1`, the activity, negative = inhibition is -4.69% [at 11.4 µM]. In general, AC50 refers to the concentration at which the activity in the assay is half-maximal. `COc1cc(C2C(C(=O)c3ccc(C)o3)=C(O)C(=O)N2CCc2ccccc2)ccc1O` (stereo unspecified): the AC50 was 7.08 µM (active). Still for that read-out and setting: next, `O=S(=O)(c1ccc(F)cc1)n1ccc(-c2cnc(-c3ccccc3)s2)n1`: 7.94 µM (active). Take `CCCCOC(=O)Nc1ccccc1C(=O)OC`: the “activity, negative = inhibition” value was -31.8%.

Consider `Cc1ccc(-c2csc(C(C#N)=C3CCCC3)n2)cc1`, for which the concentration at half-maximal activity (AC50) is 11.2 µM (active).

As to `CC12CS(=O)(=O)CC1SC(=S)N2c1ccccn1` (stereo unspecified), the “activity, negative = inhibition” value is -20.9%.

Consider `CN(C)C(=O)c1ccc(-c2nccc(NCc3cccs3)n2)cc1`, for which the activity, negative = inhibition was 10.6% [at 2.29 µM]. Consider `CCCC1(C(=O)OC)C=C2C(=C(C)C(=O)C2C)CN1` (stereo unspecified), for which the “activity, negative = inhibition” value was -6.7%.

With `Cc1ccc(OCc2ccc(C(=O)Nc3nccs3)o2)cc1C`, the AC50 was 10 µM (active).

Take `CN1CCN(c2ncc3nc(-c4ccccc4)c(=O)n(Cc4cccs4)c3n2)CC1`: the “activity, negative = inhibition” value was -19.8%.

As for `CCOC(=O)N/N=C1/C[C@@H](O)[C@@H](O)[C@@H]2[C@@H]3C(=O)N(CC)C(=O)[C@H]3CC[C@@H]12`, the activity, negative = inhibition was 9.77% [at 11.4 µM].

With `Cc1ccc(C)c(-n2c(Cc3cc(=O)[nH]c(=O)[nH]3)nnc2SCC(=O)NCC2CCCO2)c1` (stereo unspecified), the “activity, negative = inhibition” value was -15.2%. Same read-out and setting: as for `CN1CCN(CCCNC(=O)C2CCN(c3nnc(-n4cccc4)s3)CC2)CC1`, the figure is 2.31%.

Regarding `COc1ccc(N2CCN(C(=S)Nc3cc(C)cc(C)c3)CC2)cc1`, the “activity, negative = inhibition” value is -13.1%. Same read-out and setting: as for `CN(CC(=O)O)CC(=O)O`, the figure is -7.68% [at 11.4 µM]. Turning to `Cc1ccc(Oc2cc(N3CCOCC3)nc(-c3ccccc3)n2)cc1`, the half-maximal activity concentration (AC50) was 17.8 µM (active).

On to `CCCNC(=O)CSc1nc(-c2cccs2)cc(C(F)(F)F)n1`, for which the concentration at half-maximal activity (AC50) was 2.82 µM (active). As to `NNC(=O)CNc1cccc(Br)c1`, the activity, negative = inhibition is 1.94% [at 11.4 µM]. Turning to `CCCCn1nnnc1SCC(=O)N1CCCC1`, the “activity, negative = inhibition” value is -25.2%. Turning to `CC[C@@H](CS(=O)(=O)O)[N+](=O)[O-]`, the activity, negative = inhibition is 5.26% [at 11.4 µM].

Take `C[C@@]12CCC(=O)C=C1CC[C@H]1[C@@H]2[C@@H](O)C[C@]2(C)[C@@H]1CC[C@@]2(O)C(=O)COC(=O)C1CCCC1`: the activity, negative = inhibition was -1.4% [at 11.4 µM]. For the compound `CCOc1ccc(OCCOc2ncnc3ccccc23)cc1`, the AC50 is 17.8 µM (active).

Regarding `CN(C)c1nc(-c2cccc(NS(C)(=O)=O)c2)nc2ccccc12`, the activity, negative = inhibition is 15.7% [at 2.29 µM].

For `O=C(O)[C@H](Cc1ccc(O)c([N+](=O)[O-])c1)N1C(=O)c2ccccc2C1=O`, the activity, negative = inhibition is 0.788% [at 11.4 µM]. Regarding `O=c1c(-c2ccc(O)cc2)coc2cc(O)cc(O)c12`, the “activity, negative = inhibition” value was -21.8%. On to `CC1(C)O[C@@H]2O[C@H]([C@H](O)CO/N=C3/[C@H]4O[C@@H]4[C@@H](O)[C@H]4[C@H]3CCn3c(=O)n(-c5ccccc5)c(=O)n34)[C@@H](O)[C@@H]2O1`, for which the activity, negative = inhibition is 15.4% [at 11.4 µM]. The same measure, in the same setting: next, `CO[C@@H]1COC(=O)[C@H](Cc2ccccc2)NC(=O)C/C=C\[C@@H](C)[C@H](OC)COC(=O)[C@@H](C)NC(=O)C/C=C\[C@H]1C`: -11.8% [at 11.4 µM] and -14.5% [at 11.4 µM]; `Cc1noc(C)c1-c1ccc2ncnc(NC3CCNCC3)c2c1`: 14.5% [at 2.29 µM].

With `CCCc1nnc(SCC(=O)O)n1/N=C/c1ccc2c(c1)OCO2`, the “activity, negative = inhibition” value is -24.4%.

`COc1ccccc1-c1cc(NCc2cccs2)ncn1`: the activity, negative = inhibition is 17.3% [at 2.29 µM]. Same read-out and setting: next, `CCCc1ncc(C[n+]2ccccc2C)c(N)n1`: -6.81% [at 25.6 µM]; `COc1ccc(C(NC(=O)c2ccc(-c3ccccc3)cc2)c2ccccc2)cc1` (stereo unspecified): -18.1%; `N#Cc1cccc(NC(=O)N2CC3(CCN(C(=O)c4ccco4)CC3)C2)c1`: -15.6%.

Consider `CCOC(=O)Cc1csc(NC(=O)c2sc3nc4ccc(CC)cc4cc3c2N)n1`, for which the AC50 is 0.447 µM (active).

Consider `Cc1cnc(CNc2ncnc3ccc(-c4ccc(N(C)C)cc4)cc23)cn1`, for which the activity, negative = inhibition was -3.84% [at 2.29 µM]. Take `O=C1N=C2SCCN2/C1=C\c1c(Cl)cccc1Cl`: the AC50 was 15.8 µM (active). Take `Cc1noc(C)c1C(=O)N1CCC[C@@]2(CCN(c3ncccn3)C2)C1`: the “activity, negative = inhibition” value is -5.51%. Turning to `COc1cccc(Cn2c(=O)c(-c3ccc(F)cc3)nc3cnc(N4CCNCC4)nc32)c1`, the half-maximal activity concentration (AC50) is 15.8 µM (active). With `CCC(C)NC(=O)C1CCN(C(=O)c2ccccc2)CC1` (stereo unspecified), the “activity, negative = inhibition” value was -9.04%. Take `CSc1c(-c2ccccc2)nc2ccc(Cl)cc2c1C(=O)O`: the concentration at half-maximal activity (AC50) was 0.794 µM (active).

On to `Cn1nccc1C(=O)Nc1ccc(Cl)cc1`, for which the “activity, negative = inhibition” value is -23%. Same read-out and setting: next, `CN(C)c1ccc(-c2ccc3ncnc(N(C)C)c3c2)cc1`: -17.4% [at 2.29 µM]. `Nc1ccc(-c2sc(N)nc2-c2ccccc2)cc1`: the AC50 was 28.2 µM (active). `O=C(c1ccncc1)N1CCC2(CCCN(Cc3ccncc3)C2)CC1`: the AC50 is 5.01 µM (active). Regarding `Cc1c(NC(=O)NC(C)N2C(=O)C3C4C=CC(C4)C3C2=O)c(=O)n(-c2ccccc2)n1C` (stereo unspecified), the “activity, negative = inhibition” value was -13.6%. For the compound `COc1ccc(CNC(=O)Cc2csc(Nc3nc(=S)[nH]c4ccccc34)n2)cc1`, the concentration at half-maximal activity (AC50) is 0.224 µM (active). Regarding `O=C(c1ccco1)N1CCC2(CCCN(Cc3ccccc3)C2)CC1`, the “activity, negative = inhibition” value is -28.9%. Regarding `CCCC[C@H]1C[C@@H]1[C@@H]1N(P(=O)(c2ccccc2)c2ccccc2)C[C@@](O)(c2ccccc2)CC12CC2`, the “activity, negative = inhibition” value is -27.2%. On to `O=S(=O)(c1ccccc1S(=O)(=O)N1CCCCC1)N1CCCCC1`, for which the AC50 is 28.2 µM (active). Turning to `COc1ccc(Cc2c(N)nc(N)nc2N)cc1`, the “activity, negative = inhibition” value was 11.5%. On the same count and under the same terms, next, `C(/C=C\c1ccccc1)=Nc1ccc2c(c1)Cc1ccccc1-2`: -24.1% [at 11.4 µM]; `Cc1cc2c(nc1C)CCCN2C[C@@H](O)CN1CCN(C)CC1`: 29.4% [at 11.4 µM]. In the case of `Cc1ccc2nc(/C(C#N)=C\c3ccc(OC(=O)c4cccs4)cc3)[nH]c2c1`, the AC50 was 2 µM (active). On the same count and under the same terms, next, `O=C(N/N=C\c1ccc(-c2ccccc2[N+](=O)[O-])o1)C1COc2cc3ccccc3cc2O1` (stereo unspecified): 1 µM (active). Turning to `COc1ccc(NC(=O)C23CC4CC(C2)CC(n2cnc(Br)n2)(C4)C3)c(C)c1`, the “activity, negative = inhibition” value is -24.1%.

As for `CC(=O)NCCNc1ncnc2ccc(-c3cccc(NS(C)(=O)=O)c3)cc12`, the activity, negative = inhibition was -12.9% [at 2.29 µM].

On to `Cn1c(=O)c2[nH]c(CCCCC(=O)O)nc2n(C)c1=O`, for which the activity, negative = inhibition was -3.07% [at 11.4 µM]. Consider `O=C(c1ccco1)N1CCC2(CCCN(c3ccccc3)C2)CC1`, for which the “activity, negative = inhibition” value was 9.69%. As to `CCOC(=O)C1=C(c2ccccc2)N=c2s/c(=C\c3ccco3)c(=O)n2C1c1cccs1` (stereo unspecified), the AC50 was 8.91 µM (active). Same read-out and setting: next, `Cc1nc(Sc2ccccc2)c(C#N)cc1-c1ccccc1`: 5.01 µM (active); `Cc1cccn2c(/C=N/OCc3cccc(F)c3)c(-c3ccc(Cl)cc3)nc12`: 6.31 µM (active). As to `COC(Cc1nnc(SC)n1-c1ccccc1)OC`, the “activity, negative = inhibition” value was -7.18%. Same read-out and setting: next, `CC(C)[C@](N)(C(=O)O)c1ccccc1`: -6.77% [at 11.4 µM]; `CNc1ccnc(-c2ccccc2C(F)(F)F)n1`: 1.23% [at 2.29 µM]; `Cc1noc(C)c1-c1nc(NCCN2CCOCC2)c2ccccc2n1`: 1.01% [at 2.29 µM].

Consider `COCC(=O)N1CCC2(CC1)CN(C(=O)Nc1cccc(F)c1)C2`, for which the “activity, negative = inhibition” value is -3.38%. As to `Cc1cc(C(F)F)n2nc(C(=O)Nc3cccnc3Cl)nc2n1`, the “activity, negative = inhibition” value is -21.3%. On to `COc1cccc(NC(=O)CSc2nc3c(c(-c4ccco4)c2C#N)CCCC3)c1`, for which the “activity, negative = inhibition” value is 6.49%.

For the compound `COC(=O)[C@@]1(Cc2ccc(F)cc2)[C@H]2c3cc(C(=O)N4CCCC4)n(Cc4c(CO)[nH]cc(C)c4=O)c3C[C@H]2CN1C(=O)c1ccccc1`, the AC50 is 10 µM (active). Take `Cc1cc2c(nc1C)CCCN2CC(O)CN1CCCc2nc(C)c(C)cc21`: the activity, negative = inhibition is -10.8% [at 11.4 µM]. Same read-out and setting: as for `CCn1c(SCC(=O)N2CCN(S(=O)(=O)c3ccccc3)CC2)nnc1-c1cccs1`, the figure is -37.8%.

`CS(=O)(=O)Nc1cccc(-c2ccc3ncnc(Nc4ccccc4)c3c2)c1`: the activity, negative = inhibition was -12.6% [at 2.29 µM]. Regarding `CCCn1c(-c2cccs2)nc2nc3ccccc3nc21`, the AC50 was 10 µM (active).

`CN1[C@@H]2CC[C@H]1CC(OC(c1ccccc1)c1ccccc1)C2` (stereo partly specified): the AC50 result is “inactive”. As for `O=C(N/N=C/c1ccncc1)c1cc([N+](=O)[O-])cc([N+](=O)[O-])c1O`, the AC50 was 0.0631 µM (active). Turning to `O=C(COc1ccc(/C=N/NC(=O)c2ccccc2)cc1)Nc1ccc([N+](=O)[O-])cc1`, the “activity, negative = inhibition” value was -5.73%. On to `CCOC(=O)C1CCCN(C(=O)CCCOc2cc(=O)n(C)c3ccccc23)C1` (stereo unspecified), for which the “activity, negative = inhibition” value is 73.9%.

Regarding `CO[C@H]1COC(=O)C/C=C\[C@@H](C)COC(=O)[C@@H](C)NC(=O)C/C=C\[C@@H]1C`, the activity, negative = inhibition is -12.1% [at 11.4 µM].

Consider `O=C1N=C(N2CCC(Cc3ccccc3)CC2)S/C1=C/c1cn[nH]c1-c1ccccc1`, for which the concentration at half-maximal activity (AC50) was 0.447 µM (active). `CC[C@@]1([N+](=O)[O-])C[C@H]2C=C[C@@H]1C2`: the activity, negative = inhibition is -0.495% [at 11.4 µM]. `COc1cc(C2C(C(=O)OCCC#N)=C(C)NC3=C2S(=O)(=O)c2ccccc23)cc(OC)c1OC` (stereo unspecified): the AC50 was 7.08 µM (active).

Regarding `CC(=O)OC[C@H]1O[C@@H](ON=C(C)C)[C@H](OC(C)=O)[C@@H](OC(C)=O)[C@H]1OC(C)=O`, the activity, negative = inhibition was 6.05% [at 11.4 µM]. `CC(=O)OC[C@@H]1O[C@@H](O/N=C2/C[C@@H](O)[C@@H](O)[C@@H]3[C@@H]4C(=O)N([C@@H](C)c5ccccc5)C(=O)[C@H]4CC[C@H]23)[C@H](OC(C)=O)[C@H](OC(C)=O)[C@@H]1OC(C)=O`: the “activity, negative = inhibition” value is 10.5% [at 11.4 µM]. For `C=CCn1c(Cc2c[nH]c3ccccc23)nnc1SCC(=O)NCc1ccccc1`, the AC50 was 14.1 µM (active). The same measure, in the same setting: next, `CCCCCN(CCCCC)C(=O)[C@H](CCC(=O)O)NC(=O)c1ccc(Cl)c(Cl)c1`: 3.98 µM (active) and 1 µM (active); `O=C(Cn1c(-c2cscn2)nc2ccccc21)Nc1cc(F)ccc1F`: 15.8 µM (active). On to `CC(Oc1ccc(Cl)cc1)c1ccnn1S(=O)(=O)c1ccccc1` (stereo unspecified), for which the concentration at half-maximal activity (AC50) was 7.94 µM (active).

On to `CC(C)Oc1ccc2ccccc2c1C=O`, for which the AC50 was 10 µM (active). On the same count and under the same terms, as for `COc1ccc(OC)c2[nH]c(=O)c(CCNS(=O)(=O)c3ccc(Cl)cc3)cc12`, the figure is 2.24 µM (active). In the case of `Cc1nn(Cc2c(F)c(F)c(F)c(F)c2F)c(C)c1NC(=O)c1cccc(COc2ccc(Cl)cc2)c1`, the AC50 is 2.82 µM (active).

Source of the values: PubChem BioAssay AID1851 (National Center for Advancing Translational Sciences (NCATS), 2009).
